Data published in PubChem BioAssay AID488896 (Broad Institute, 2010).
Among all 320,000 compounds or so, about 3,100 (0.97%) were called active. The sample holds actives, similar compounds and a random draw of the others, so the mix is not that of the screen.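 How the source made its calls: active means mean replicate inhibition of at least 70% and a set share of replicates each scoring 70 or more; inconclusive means meets just one of the two criteria; inactive means fails both criteria.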

Target: Scavenger receptor class B member 1 (Mus musculus) (UniProt Q61009)
Sequence (Q61009 whole entry, looked up): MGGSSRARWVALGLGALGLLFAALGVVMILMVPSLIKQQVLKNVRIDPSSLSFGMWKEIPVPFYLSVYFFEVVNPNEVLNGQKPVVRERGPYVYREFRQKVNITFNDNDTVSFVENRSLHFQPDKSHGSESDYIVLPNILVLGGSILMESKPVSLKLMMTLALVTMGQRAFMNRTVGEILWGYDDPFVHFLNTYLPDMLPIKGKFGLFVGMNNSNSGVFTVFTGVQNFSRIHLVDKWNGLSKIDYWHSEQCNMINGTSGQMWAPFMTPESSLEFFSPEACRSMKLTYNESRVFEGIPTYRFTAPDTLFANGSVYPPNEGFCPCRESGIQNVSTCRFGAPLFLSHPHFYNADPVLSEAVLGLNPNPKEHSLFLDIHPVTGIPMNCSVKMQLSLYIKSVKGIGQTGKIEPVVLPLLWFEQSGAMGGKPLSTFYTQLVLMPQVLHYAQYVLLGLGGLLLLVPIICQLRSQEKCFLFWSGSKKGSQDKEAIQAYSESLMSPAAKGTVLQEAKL
Test: inhibitors of SR-BI mediated HDL lipid uptake, primary screen, ldlA[mSR-BI] cells, fluorescence, single point (AID 488896);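 further: 0% = median of neutral control wells and 100% = median of positive control wells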
Conditions: ldlA[mSR-BI] CHO cells, DiI-HDL uptake fluorescence, 3 h; at 12.5 µM; active compounds read high

SMILES	inhibition
NC(=O)C1(N2CCCCC2)CCN(C(=S)Nc2ccc(Cl)cc2)CC1	-24.6% (inactive)
O=C(c1cccc(S(=O)(=O)N2CCCCCC2)c1)N1CCN(Cc2ccccc2)CC1	19.3% (inactive)
COc1ccc(C(CNC(=O)c2cc(S(=O)(=O)Nc3cccc(C)c3)ccc2C)N2CCCC2)cc1 (stereo unspecified)	-20.9% (inactive)
COC(=O)c1ccc(NCc2cc(O)ccc2O)cc1	-3.37% (inactive)
COc1ccc(CCN(C(=O)COc2ccccc2)c2nc(-c3ccccc3)cs2)cc1OC	24.1% (inactive)
Nc1nonc1-n1nnc(C(=O)N/N=C/c2cc(Br)ccc2O)c1CSC1=NCCS1	104% (active)
COc1cccc(NC(=O)CN2CCN(CC(=O)Nc3ccccc3Cl)CC2)c1	19.8% (inactive)
CCOc1ccc(C(C)=O)cc1COC(=O)c1cnc(Cl)c(Cl)c1	-10.9% (inactive)
CN(CCc1ccccc1)C(=O)c1cccc(NC(=O)Cc2cccc(NC(=O)C3CCCN(C(=O)C4CCC4)C3)c2)c1 (stereo unspecified)	26.9% (inactive)
O=C(COC(=O)c1cc(S(=O)(=O)N2CCCCC2)ccc1Cl)NCc1ccco1	17.2% (inactive)
COc1cccc(C(=O)Nc2nc3ccc(S(C)(=O)=O)cc3s2)c1	70.8% (active)
CCCCNCCS(=O)(=O)NCc1ccccc1	-2.76% (inactive)
CCCCCC(=O)Nc1ccc(C(=O)N/N=C/c2ccc([N+](=O)[O-])cc2)cc1	92.9% (active)
NC(=O)C1(Nc2ccc(-c3ccccc3)cc2)CCCC1	1.01% (inactive)
CN1CCN(c2ccc(S(=O)(=O)Nc3ccccc3)cc2[N+](=O)[O-])CC1	-5.63% (inactive)
C=CC(=O)Nc1ccc(Nc2ccnc(Nc3ccc(N4CCN(C)CC4)cc3)n2)cc1	5.16% (inactive)
CCCc1cc(=O)[nH]c(SCC(=O)c2cc(C)n(CCC)c2C)n1	10.7% (inactive)
CCc1ccnc(NC(=O)Nc2ccc(OCc3ccccc3)cc2)c1	81.9% (active)
CC(C)Sc1nc(N)nc2c1ncn2C1OC(CO)C(O)C1O (stereo unspecified)	-12.5% (inactive)

SMILES	inhibition
CCN1CCN(c2c(Cl)cccc2NC(=O)c2ccc(Br)o2)CC1	33.7% (inactive)
COc1ccc(/C=C/C(=O)OCC(=O)N2CCN(S(=O)(=O)c3ccc(C)cc3C)CC2)cc1OC	71.9% (active)
COc1ccc(/C=N/Nc2cc(N3CCOCC3)nc(C)n2)c(OC)c1	52.8% (inactive)
COc1cccc(NC(=O)CN2CCN(c3nc(-c4cccc(OC)c4)cs3)CC2)c1	19.1% (inactive)
Cc1cc(NC(=O)c2cc3ccccc3o2)no1	-18.7% (inactive)
COc1cc(/C=C/c2ccc(/C=C/c3cc(OC)c(OC)c(OC)c3)cc2)cc(OC)c1OC	51.2% (inactive)
CCN1CCC(O)(/C=C/c2ccc(C)cc2)C(C(=O)/C=C/c2ccc(C)cc2)C1 (stereo unspecified)	24.5% (inactive)
Nc1cccc(-c2cc(-c3ccccc3)nc(-c3cccc(N)c3)n2)c1	102% (active)
COc1ccc(OC)c(NC(=O)CC(Cc2ccccc2OC)C(=O)O)c1 (stereo unspecified)	-10.9% (inactive)
COc1ccc(CCN2CC(C(=O)OCC(=O)NCc3ccccc3Cl)CC2=O)cc1OC (stereo unspecified)	-1.72% (inactive)
Oc1cccc(/C=N/Nc2ccc(Cl)nn2)c1O	10.6% (inactive)
COc1ccc(-c2c(C)cc3oc(=O)cc(-c4ccccc4)c3c2C)cc1C=O	75.1% (active)
CC(=O)N1CCN(C(=O)c2cc(-c3ccc(Cl)s3)nc3ccccc23)CC1	33.7% (inactive)
COc1ccccc1C(=O)Nc1ccc(NC(=O)c2ccco2)c(C)c1	44.6% (inactive)
COc1ccc(-c2sc3ccc(OC)cc3c2C#Cc2ccccn2)cc1	56.6% (inactive)
CN(C)S(=O)(=O)Oc1ccccc1C(=O)Nc1ccccc1Cl	79.9% (active)
COc1cc(C(=O)NCC2(c3ccccc3)CCCC2)ccc1OC(C)C	3.63% (inactive)
COC(=O)c1cc(Oc2ccc(S(=O)(=O)N3CCOCC3)cc2[N+](=O)[O-])cc(C(=O)OC)c1	70.8% (active)
COc1ccccc1/C=N/Nc1nc(C)c(C(C)=O)s1	24.4% (inactive)

SMILES	inhibition
O=C(O)C(=Cc1ccccc1[N+](=O)[O-])c1ccccc1	0.653% (inactive)
COc1ccc(CCC(=O)Nc2ccc(Cl)c(S(=O)(=O)N3CCOCC3)c2)cc1OC	60.3% (inactive)
Cc1cccc(NC(=O)Nc2ccc(OCc3ccccc3)cc2)n1	17.6% (inactive)
O=C(O)C(CCc1ccccn1)c1ccccc1 (stereo unspecified)	11.9% (inactive)
Cc1ccc2c(O)c(Cc3ccccc3)c(=O)[nH]c2n1	7.66% (inactive)
CCOc1ccc(-n2c(O)c(/C=N/Nc3nnc(C)c(=O)[nH]3)c3ccccc3c2=O)cc1	108% (active)
CC(=O)c1cccc(-c2ccc(CN3C(CC(C)C)C(=O)N(Cc4cn(CC5CCCCC5)nn4)CCS3(=O)=O)cc2)c1 (stereo unspecified)	48.8% (inactive)
O=C(Cc1ccc(NC(=O)C2CCCN(C(=O)CCc3ccccc3)C2)cc1)Nc1ccc(C(=O)N2CCOCC2)cc1 (stereo unspecified)	58.6% (inactive)
CCN(CC(=O)Nc1c(F)cccc1F)C(=O)Cc1cccs1	9.34% (inactive)
CCN(CC)S(=O)(=O)c1cccc(NC(=O)c2ccc(S(=O)(=O)N3CCCC3)cc2)c1	41.2% (inactive)
COC(=O)c1nc2n(n1)C(c1ccc([N+](=O)[O-])cc1)C(C(=O)Nc1ccc(Cl)cc1)=C(C)N2 (stereo unspecified)	-8.37% (inactive)
N#C/C(=C\C1=C(N2CCOCC2)C(=C\c2ccccc2)/CC1)C(=O)Nc1ccccc1F	83.9% (active)
COc1cc(C(=O)N2CCN(S(=O)(=O)c3ccc(C(C)C)cc3)CC2)ccc1OCC(=O)N1CCOCC1	-10.9% (inactive)
Cc1cccc(NC(=O)c2sc3nc(N4CCOCC4)c4c(c3c2N)CCCC4)c1	68% (inactive)
Cc1ccccc1N/N=C/c1ccc(N2CCOCC2)cc1	15.9% (inactive)
N#CC(Cc1cc2ccccc2n1S(=O)(=O)c1ccccc1)OCc1ccccc1 (stereo unspecified)	4.98% (inactive)
Cc1ccc(C)c(N2CCN(C(=O)CCCn3c(=O)c4cccn4c4cccnc43)CC2)c1	84.4% (active)
Cc1ccc(OCCNC(=O)c2cccc(S(=O)(=O)N3CCN(Cc4ccccc4)CC3)c2)cc1	20.6% (inactive)
